Measured values reported in PubChem BioAssay AID1159580 (chemical genetic matrix, 2015).
Several values for one entry are separate records, joined by “and”; a condition that tells them apart may be missing. Equal values may be shown once. Hit rate of the full screen: of about 5,500 compounds, about 2,000 (36%) were called active. About 18% were inconclusive and are not listed. Rule as the data show it: active = normalized growth mostly below about 0.91 (no sharp cut-off); inconclusive = no clear call, values can overlap the other calls; inactive = mostly above about 0.92. The list shows a part of the results.

Assay: chemical genetic growth profiling, strain panel (AID 1159580);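 also: tested at 20 µM; growth read once vehicle control cultures reached saturation at 30 °C; 1 = growth at the plate median or of vehicle wells; lower values mean less growth of the strain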
Details: S. cerevisiae deletion strains, growth OD

Measured: normalized growth

CCOC(=O)c1c(C)cc(O)c(C=O)c1O
active: locus YAL013W, strain DEP1, hits give low values 0.271 | locus YAL021C, strain ccr4, hits give low values 0.615 | locus YAL026C, strain drs2, hits give low values 0.212 | locus YAL030W, strain snc1, hits give low values 0.725 | locus YBL061C, strain skt5, hits give low values 0.642 | locus YBR009C, strain hhf1, hits give low values 0.592 | locus YBR023C, strain chs3, hits give low values 0.619 | locus YBR171W, strain sec66, hits give low values 0.776 | locus YBR229C, strain ROT2, hits give low values 0.541 | locus YBR231C, strain swc5, hits give low values 0.548 | locus YBR279W, strain paf1, hits give low values 0.66 | locus YCL011C, strain gbp2, hits give low values 0.616 | locus YCL016C, strain dcc1, hits give low values 0.714 | locus YCL029C, strain bik1, hits give low values 0.144 | locus YCL061C, strain MRC1, hits give low values 0.624 | locus YCL069W, strain vba3, hits give low values 0.531 | locus YCR088W, strain abp1, hits give low values 0.832 | locus YDL005C, strain med2, hits give low values 0.903 | locus YDL035C, strain GPR1, hits give low values 0.21 | locus YDL040C, strain nat1, hits give low values 0.86 | locus YDL074C, strain BRE1, hits give low values 0.156 | locus YDL101C, strain DUN1, hits give low values 0.16 | locus YDL134C, strain PPH21, hits give low values 0.249 | locus YDL185W, strain tfp1, hits give low values 0.0651 | locus YDL192W, strain arf1, hits give low values 0.202 | locus YDR001C, strain nth1, hits give low values 0.841 | locus YDR069C, strain doa4, hits give low values 0.516 | locus YDR101C, strain arx1, hits give low values 0.181 | locus YDR137W, strain rgp1, hits give low values 0.202 | locus YDR150W, strain NUM1, hits give low values 0.436 | locus YDR159W, strain sac3, hits give low values 0.413 | locus YDR162C, strain NBP2, hits give low values 0.0543 | locus YDR297W, strain sur2, hits give low values 0.609 | locus YDR318W, strain mcm21, hits give low values 0.142 | locus YDR334W, strain swr1, hits give low values 0.619 | locus YDR335W, strain msn5, hits give low values 0.623 | locus YDR388W, hits give low values 0.213 | locus YDR392W, strain spt3, hits give low values 0.135 | locus YDR502C, strain sam2, hits give low values 0.185 | locus YEL003W, strain gim4, hits give low values 0.582 | locus YEL037C, strain rad23, hits give low values 0.71 | locus YEL061C, strain CIN8 (second series), hits give low values 0.643 | locus YEL061C, strain CIN8, hits give low values 0.153 | locus YER015W, strain faa2, hits give low values 0.516 | locus YER016W, strain bim1, hits give low values 0.768 | locus YER110C, hits give low values 0.295 | locus YER111C, strain swi4, hits give low values 0.278 | locus YER155C, strain BEM2 (second series), hits give low values 0.409 | locus YER155C, strain BEM2, hits give low values 0.178 | locus YER167W, strain BCK2, hits give low values 0.105 | locus YFR010W, strain ubp6, hits give low values 0.681 | locus YGL078C, strain dbp3, hits give low values 0.57 | locus YGL086W, strain mad1, hits give low values 0.186 | locus YGL167C, strain pmr1, hits give low values 0.842 | locus YGL173C, strain kem1, hits give low values 0.27 | locus YGL227W, strain vid30, hits give low values 0.821 | locus YGL240W, strain doc1, hits give low values 0.503 | locus YGL248W, strain PDE1, hits give low values 0.236 | locus YGL253W, strain hxk2, hits give low values 0.283 | locus YGR078C, strain PAC10, hits give low values 0.103 | locus YGR135W, strain pre9, hits give low values 0.119 | locus YGR229C, strain SMI1, hits give low values 0.0734 | locus YGR252W, strain gcn5, hits give low values 0.303 | locus YHR013C, strain ard1, hits give low values 0.506 | locus YHR027C, strain rpn1, hits give low values 0.405 | locus YHR030C, strain SLT2, hits give low values 0.064 and 0.117 | locus YHR079C, strain IRE1 (second series), hits give low values 0.16 | locus YHR079C, strain IRE1, hits give low values 0.138 | locus YHR094C, strain hxt1, hits give low values 0.231 | locus YHR129C, strain ARP1, hits give low values 0.187 | locus YHR142W, strain chs7, hits give low values 0.345 | locus YHR200W, strain rpn10, hits give low values 0.484 | locus YIL066C, strain RNR3, hits give low values 0.167 | locus YIL073C, strain SPO22, hits give low values 0.211 | locus YIL125W, strain kgd1, hits give low values 0.471 | locus YIR030C, strain dcg1, hits give low values 0.196 | locus YJL092W, strain hpr5, hits give low values 0.756 | locus YJL095W, strain BCK1 (second series), hits give low values 0.381 | locus YJL095W, strain BCK1, hits give low values 0.0697 and 0.127 | locus YJL115W, strain asf1, hits give low values 0.784 | locus YJL129C, strain trk1, hits give low values 0.613 | locus YJL134W, strain LCB3, hits give low values 0.535 | locus YJL154C, strain vps35, hits give low values 0.774 | locus YJL164C, strain tpk1, hits give low values 0.587 | locus YJL166W, strain qcr8, hits give low values 0.449 | locus YJL168C, strain set2, hits give low values 0.534 | locus YJL187C, strain SWE1 (second series), hits give low values 0.15 | locus YJL187C, strain SWE1, hits give low values 0.625 | locus YJR043C, strain POL32, hits give low values 0.209 | locus YJR066W, strain TOR1, hits give low values 0.091
inactive: locus YBR021W, strain FUR4, hits give low values 0.851 | locus YDR195W, strain ref2 0.908
